In PubChem BioAssay:
Active and inactive are the calls of the source.

Legend:
[1] = compounds binding Alexa647 anti-His antibody – biochemical, small-molecule microarray, 635 nm fluorescence, artefact control for SMM control protein annotation, primary screen (AID 1128); settings: higher = more signal;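 further: score merges feature fluorescence with signal-to-noise for each printed compound spot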
[2] = system: Human papillomavirus type 1a E7 protein (residues 1-88); assay: HPV1a E7 small-molecule binders, primary screen, biochemical, small-molecule microarray, residues 1-88, 635 nm (AID 1129); settings: small-molecule microarray binding, fluorescence 635 nm; higher = more signal
[3] = target: Focal adhesion kinase 1 (Homo sapiens) (UniProt Q05397); assay: PTK2 protein binding on printed compound slides – biochemical, small-molecule microarray, 635/667 nm fluorescence, BSA, DTT, primary screen (AID 1130); settings: 635 nm fluorescence, higher = more signal;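 further: composite of spot emission at 667 nm and signal to noise over triplicate slides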
[4] = system: Fibrinogen (Alexa647-labelled); assay: Alexa647-fibrinogen binding to printed small molecules – biochemical, small-molecule microarray, 635/667 nm fluorescence, artefact control for SMM control-protein annotation, profiling panel (AID 1131); settings: fibrinogen-A647 binding fluorescence, higher = more signal;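 further: z-score merges 667 nm fluorescence with per-spot signal-to-noise over triplicate slides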
[5] = target: Follistatin (Homo sapiens) (UniProt P19883); assay: FST protein binding to printed compounds – biochemical, small-molecule microarray, 635/667 nm fluorescence, primary screen (AID 1132); settings: 635 nm fluorescence, higher = more signal
[6] = target: Fibroblast growth factor 2 (Homo sapiens) (UniProt P09038); assay: basic fibroblast growth factor binding to printed compounds – biochemical, small-molecule microarray, 635/667 nm fluorescence, primary screen (AID 1133); settings: FGF2, fluorescence 635/667, higher = more signal
[7] = JC-1 mitochondrial potential readout, lung cancer cells – cell-based, A549, JC-1 fluorescence, basal, 24 h, 100 nL, profiling panel (AID 1138); settings: higher = more signal;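 further: A549 lung adenocarcinoma cells under basal conditions with no added stimulus; test concentration not given here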
Lefty1 = Lefty1 protein binding to printed compounds – biochemical, small-molecule microarray, 635/667 nm fluorescence, primary screen (AID 1139); settings: fluorescence 635/667, higher = more signal
[8] = system: wheat germ agglutinin (Triticum aestivum), Alexa647-labelled; assay: Alexa647-WGA lectin binding to printed small molecules – biochemical, small-molecule microarray, 635/667 nm fluorescence, artefact control for SMM control-protein annotation, profiling panel (AID 1140); settings: WGA-A647 binding, 635 nm fluorescence, higher = more signal;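 further: score merges 667 nm feature emission with signal to noise over triplicate slides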
[9] = target: Luciferin 4-monooxygenase (Photinus pyralis) (UniProt P08659); assay: inhibition of purified Photinus pyralis luciferase – biochemical, luminescence, purified enzyme, 2006 set, primary screen (AID 1141); settings: purified firefly luciferase, SteadyGlo luminescence, 30 min; higher = more signal, called active from +8 up or from −8 down;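 further: cell-free assay with purified firefly luciferase at 100 ng per well in PBS; test concentration not given here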
Chain of Luciferin 4-monooxygenase (Photinus pyralis) (P08659 whole entry, looked up): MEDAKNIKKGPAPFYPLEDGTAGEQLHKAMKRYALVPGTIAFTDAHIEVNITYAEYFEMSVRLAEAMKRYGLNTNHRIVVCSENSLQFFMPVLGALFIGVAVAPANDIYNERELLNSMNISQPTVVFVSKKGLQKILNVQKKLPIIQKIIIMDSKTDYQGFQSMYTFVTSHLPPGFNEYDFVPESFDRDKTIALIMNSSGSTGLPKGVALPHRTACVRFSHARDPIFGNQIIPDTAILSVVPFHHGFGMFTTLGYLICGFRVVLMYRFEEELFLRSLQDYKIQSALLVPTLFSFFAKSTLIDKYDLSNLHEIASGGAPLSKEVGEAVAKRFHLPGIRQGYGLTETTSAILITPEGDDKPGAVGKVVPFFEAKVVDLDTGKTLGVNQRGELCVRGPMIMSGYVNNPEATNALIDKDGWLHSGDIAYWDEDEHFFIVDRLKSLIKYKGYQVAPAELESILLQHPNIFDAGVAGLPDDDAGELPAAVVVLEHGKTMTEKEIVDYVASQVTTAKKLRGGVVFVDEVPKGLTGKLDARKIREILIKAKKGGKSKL

Chain of Focal adhesion kinase 1 (Homo sapiens) (Q05397 whole entry, looked up): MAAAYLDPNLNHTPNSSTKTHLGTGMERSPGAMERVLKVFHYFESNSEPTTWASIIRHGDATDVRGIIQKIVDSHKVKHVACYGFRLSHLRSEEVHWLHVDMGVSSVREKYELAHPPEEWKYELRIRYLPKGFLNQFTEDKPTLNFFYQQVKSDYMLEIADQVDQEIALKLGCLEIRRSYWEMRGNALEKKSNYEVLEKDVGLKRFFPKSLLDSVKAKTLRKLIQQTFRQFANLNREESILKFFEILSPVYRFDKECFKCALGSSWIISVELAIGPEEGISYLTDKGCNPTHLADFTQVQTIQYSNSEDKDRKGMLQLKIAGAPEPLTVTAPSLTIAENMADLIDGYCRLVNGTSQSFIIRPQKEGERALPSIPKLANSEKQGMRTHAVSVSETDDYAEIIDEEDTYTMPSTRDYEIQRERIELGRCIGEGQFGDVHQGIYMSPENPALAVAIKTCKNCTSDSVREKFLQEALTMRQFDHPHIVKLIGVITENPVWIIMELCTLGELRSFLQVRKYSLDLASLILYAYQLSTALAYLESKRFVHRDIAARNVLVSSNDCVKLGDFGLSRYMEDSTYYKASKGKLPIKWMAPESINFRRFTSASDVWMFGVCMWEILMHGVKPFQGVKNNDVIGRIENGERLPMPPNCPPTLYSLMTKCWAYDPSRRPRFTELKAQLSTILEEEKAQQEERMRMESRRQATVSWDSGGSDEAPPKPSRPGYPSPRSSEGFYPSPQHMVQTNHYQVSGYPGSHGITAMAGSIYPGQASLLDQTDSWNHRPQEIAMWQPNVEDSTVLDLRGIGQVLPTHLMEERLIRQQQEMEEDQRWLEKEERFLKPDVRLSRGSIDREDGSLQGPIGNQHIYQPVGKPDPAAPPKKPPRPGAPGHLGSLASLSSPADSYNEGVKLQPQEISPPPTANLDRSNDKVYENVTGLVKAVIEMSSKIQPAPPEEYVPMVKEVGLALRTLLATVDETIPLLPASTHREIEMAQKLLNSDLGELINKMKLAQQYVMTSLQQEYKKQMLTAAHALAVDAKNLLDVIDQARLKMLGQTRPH
Chain of Fibroblast growth factor 2 (Homo sapiens) (P09038 whole entry, looked up): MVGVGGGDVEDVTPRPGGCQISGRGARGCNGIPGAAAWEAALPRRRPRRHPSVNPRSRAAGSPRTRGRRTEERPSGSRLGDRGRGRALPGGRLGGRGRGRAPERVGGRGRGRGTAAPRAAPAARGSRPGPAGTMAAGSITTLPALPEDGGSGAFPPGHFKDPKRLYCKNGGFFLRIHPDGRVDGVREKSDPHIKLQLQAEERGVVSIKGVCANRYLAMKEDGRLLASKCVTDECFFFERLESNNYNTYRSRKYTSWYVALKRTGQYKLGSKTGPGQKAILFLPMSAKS
Chain of Follistatin (Homo sapiens) (P19883 whole entry, looked up): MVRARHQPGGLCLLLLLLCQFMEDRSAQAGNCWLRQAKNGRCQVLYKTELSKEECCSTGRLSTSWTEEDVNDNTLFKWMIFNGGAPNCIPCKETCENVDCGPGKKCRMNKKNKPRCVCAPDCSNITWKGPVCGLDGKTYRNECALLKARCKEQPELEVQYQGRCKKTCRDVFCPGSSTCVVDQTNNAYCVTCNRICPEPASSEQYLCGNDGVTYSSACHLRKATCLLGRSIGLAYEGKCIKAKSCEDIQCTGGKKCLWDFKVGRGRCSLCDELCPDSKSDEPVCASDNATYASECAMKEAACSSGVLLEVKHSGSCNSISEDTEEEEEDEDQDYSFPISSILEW

Compound	composite z-score [1]	composite z-score [2]	composite z-score [3]	composite z-score [4]	composite z-score [5]	composite z-score [6]	z-score [7]	composite z-score (Lefty1)	composite z-score [8]	z-score [9]
C[C@H]1CC[C@H]2C(=O)OC(CO)CN2[C@@H]1c1ccc(Br)cc1 (stereo not given in full)	0.58	-0.805	-0.442	0.276	0.124	-0.153	-0.486	-0.0811	0.162	-0.0741 (inactive)
COc1ccc(O[C@H]2C=C[C@@H](c3ccccc3)O[C@@H]2CON=C2[C@H]3CCn4c(=O)n(-c5ccccc5)c(=O)n4[C@H]3[C@H](O)[C@@H]3O[C@H]23)cc1	-0.444	1.05	0.0673	0.335	0.356	0.199	-0.336	0.451	0.883	0.618 (inactive)
COC(=O)[C@H]1O[C@@H](c2c(OC)c(OC)c(C)c(OC)c2OC)[C@H](C)[C@@H](O)[C@H]1C	0.377	0.998	0.169	0.902	0.694	0.577	0.274	1.08	0.526	-0.246 (inactive)
CO[C@@H]1COC(=O)[C@H](CCSC)NC(=O)CC=C[C@@H](C)COC(=O)CCC[C@H]1C	-0.252	-1.17	-0.798	-2.26	1.44	1.97	0.803	1.84	-0.65	1.05 (inactive)
C=Cc1ccc([C@H]2N[C@H](C(=O)O)CC[C@@H]2C)cc1	0.126	-1.47	-0.584	-0.719	0.632	0.486	1.28	0.431	0.388	-0.33 (inactive)
CCCNC(=O)OC[C@H]1O[C@H](CCON=Cc2ccc(C(=O)N3[C@H](c4ccc(C)cc4)[C@@H](C)CC[C@H]3C(=O)OC)cc2)C=C[C@@H]1Oc1ccc(OC)cc1	1.77	0.838	0.315	0.88	0.277	0.666	-0.195	0.58	0.236	0.407 (inactive)
COC(=O)[C@H](C)NC(=O)CCC1CC(OC(=O)NCc2cccc3ccccc23)CC2(CCCC(COC(=O)NCC(c3ccccc3)c3ccccc3)O2)O1 (stereo not given in full)	1.04	1.15	0.713	0.665	0.376	0.227	1.17	0.554	0.661	1.22 (inactive)
COC(=O)CC=C[C@@H](C)[C@@H]1C=C[C@H](O)[C@@H](CO)O1	-0.29	0.392	-0.281	0.201	1.04	0.413	0.204	0.767	-0.375	-0.203 (inactive)
C#CCCCON=C1C[C@@H](O)[C@@H](O)[C@@H]2[C@@H]3C(=O)N(c4cccc(Oc5ccccc5)c4)C(=O)[C@@H]3CC[C@H]12	0.247	-0.936	-0.427	-1.13	-0.446	-0.455	0.8	-0.275	0.272	0.134 (inactive)
CO[C@@H]1COC(=O)[C@@H](C)COC(=O)[C@@H](C)NC(=O)CC=C[C@@H]1C	0.548	-0.727	-0.149	-1.27	0.679	1.7	-1.24	1.43	0.224	0.138 (inactive)
O=C1CCCC=C1C(CCc1ccccc1)OC(=O)c1ccc(Br)cc1 (stereo not given)	0.0508	-0.757	-0.0417	-0.612	0.0148	0.0039	-0.65	0.167	-0.254	0.063 (inactive)
CCN1C(=O)[C@@H]2[C@H]3C(=CC[C@@H]2C1=O)C1(OCCCO1)[C@H]1O[C@H]1[C@H]3O	0.841	1.04	0.162	0.982	1.12	0.944	-2.41	0.946	0.692	-26.1 (active)
CC(CCN1CCCCc2nc(C)c(C)cc21)=NOC[C@@H](C)[C@H](OCc1ccccc1)C(C)C	1.59	-0.824	-0.0923	-2.81	-2.3	-0.84	0.37	-0.795	-0.614	-0.486 (inactive)
CCOC(=O)CCN1C(=O)[C@H]2[C@H]3[C@H](O)[C@H](O)CC(=NOCc4ccccc4)[C@H]3CC[C@H]2C1=O	0.0669	-0.469	-0.017	0.658	-0.851	-0.772	0.229	-0.579	0.343	0.563 (inactive)
